Source: PubChem BioAssay (EPA / NIEHS)
Calls of active or inactive are those of the source. How the source made its calls: active means hit-call score of the fitted dose curve at least 0.9, where 1 is the maximum; inactive means score below 0.9.

What follows are compounds tested on BCL2L11 (gene 10018) (assay: LTEA_HepaRG_BCL2L11: Life Technologies and Expression Analysis (LTEA) Assay for Bcl-2 (BCL2L11) gene using HepaRG (AID 2283473)). Settings: mRNA level, 48 h; actives raise or lower the signal.
In short: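 BCL2L11 transcript levels are measured by Fluidigm qRT-PCR, normalized to three housekeeping genes. HepaRG cultures were plated 48 h, then treated 48 h with test chemical (top 100 uM, half-log, 0.5% DMSO vehicle); curves were fitted bidirectionally against DMSO.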
With CNC(=O)Oc1cccc2ccccc12 the outcome was “inactive”. In the case of CCSC(=O)N1CCCCCC1, the outcome is reported as “inactive”. In the case of COc1ccc(-c2ccccc2)cc1NNC(=O)OC(C)C, the outcome is reported as “inactive”. For CC(C)=CC1C(C(=O)OCc2coc(Cc3ccccc3)c2)C1(C)C (configuration not stated), the outcome was “inactive”. OC(c1ccc(Cl)cc1)(c1ccc(Cl)cc1)C(Cl)(Cl)Cl was tested, and the outcome was “inactive”. For COC(=O)NS(=O)(=O)c1ccc(N)cc1, the outcome was “inactive”. For CC(C)Oc1cccc(NC(=O)c2ccccc2C(F)(F)F)c1, the outcome was “inactive”. For CS(=O)(=O)c1cc(C(F)(F)F)ccc1C(=O)c1cnoc1C1CC1, the outcome was “inactive”. For CCOP(=O)(OCC)Oc1nc(Cl)c(Cl)cc1Cl, the AC50 was 76.6 µM (active). With CCOP(=S)(OCC)Oc1nc(Cl)n(C(C)C)n1 the outcome was “inactive”. CCOc1nc(F)cc2nc(S(=O)(=O)Nc3c(Cl)cccc3Cl)nn12 was tested, and the outcome was “inactive”. In the case of COP(=S)(OC)SCn1nnc2ccccc2c1=O, the outcome is reported as “inactive”. With CNC(=O)N(C)c1nnc(C(C)(C)C)s1 the outcome was “inactive”. Clc1nc(Cl)nc(Nc2ccccc2Cl)n1 was tested, and the outcome was “inactive”. With Nc1c(Cl)c(Cl)nc(C(=O)O)c1Cl the outcome was “inactive”. In the case of Nc1c(Cl)c(F)nc(OCC(=O)O)c1Cl, the outcome is reported as “inactive”. In the case of CC1(C)CCC(=Cc2ccc(Cl)cc2)C1(O)Cn1cncn1 (configuration not stated), the outcome is reported as “inactive”. With CSC(=O)c1c(C(F)F)nc(C(F)(F)F)c(C(=O)SC)c1CC(C)C the outcome was “inactive”. With CCCCC(C#N)(Cn1cncn1)c1ccc(Cl)cc1 (configuration not stated) the outcome was “inactive”. For O=C(O)c1c(Cl)ccc2cc(Cl)cnc12, the outcome was “inactive”. With O=P(O)(O)CCCl the outcome was “inactive”. For Cc1cnc(C2=NC(C)(C(C)C)C(=O)N2)c(C(=O)O)c1 (configuration not stated), the outcome was “inactive”. For CCOC(=O)C(C)OC(=O)c1cc(Oc2ccc(C(F)(F)F)cc2Cl)ccc1[N+](=O)[O-] (configuration not stated), the outcome was “inactive”. In the case of COC(=O)N(C(=O)N1CO[C@@]2(C(=O)OC)Cc3cc(Cl)ccc3C2=N1)c1ccc(OC(F)(F)F)cc1, the AC50 is reported as 12.7 µM (active). With CC1(C)C(C=C(Cl)Cl)C1C(=O)OC(C#N)c1cccc(Oc2ccccc2)c1 (configuration not stated) the outcome was “inactive”. In the case of Cc1cc(C)nc(Nc2ccccc2)n1, the outcome is reported as “inactive”. With O=c1n(Cl)c(=O)n(Cl)c(=O)n1Cl the outcome was “inactive”. With CO/N=C(/C1=NOCCO1)c1ccccc1Oc1ncnc(Oc2ccccc2Cl)c1F the AC50 was 27.7 µM (active). In the case of COCC(=O)N(c1c(C)cccc1C)C(C)C(=O)OC (configuration not stated), the outcome is reported as “inactive”. In the case of C=CCOC(=O)C(C)(C)OC(=O)c1cc(-n2c(=O)cc(C(F)(F)F)n(C)c2=O)ccc1Cl, the outcome is reported as “inactive”. For COC(=O)c1c(C(F)F)nc(C(F)(F)F)c(C2=NCCS2)c1CC(C)C, the outcome was “inactive”. With CN=C=S the outcome was “inactive”. For CC(C)NC(=O)N1CC(=O)N(c2cc(Cl)cc(Cl)c2)C1=O, the outcome was “inactive”. In the case of COc1cc(OC)nc(NC(=O)NS(=O)(=O)c2ncccc2OCC(F)(F)F)n1, the outcome is reported as “inactive”. For COP(=O)(OC)O/C(C)=C/C(=O)N(C)C, the outcome was “inactive”. For CCOc1cc(C(C)(C)C)ccc1C1COC(c2c(F)cccc2F)=N1 (configuration not stated), the outcome was “inactive”.

Each compound was assayed on Apolipoprotein A-V (APOA5) gene, APOA5 (gene 116519) (assay: LTEA_HepaRG_APOA5: Life Technologies and Expression Analysis (LTEA) Assay for Apolipoprotein A-V (APOA5) gene using HepaRG (AID 2283474)). Settings: mRNA level, 48 h; actives raise or lower the signal.
In short: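 APOA5 transcript levels were quantified by qRT-PCR, normalized to three housekeeping genes, after 48 h chemical treatment of HepaRG cells (8 points, 100 uM maximum, half-log steps, 0.5% DMSO). Curves fitted in both directions against vehicle.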
For CNC(=O)Oc1cccc2ccccc12, the outcome was “inactive”. In the case of CCSC(=O)N1CCCCCC1, the outcome is reported as “inactive”. COc1ccc(-c2ccccc2)cc1NNC(=O)OC(C)C was tested, and the outcome was “inactive”. In the case of CC(C)=CC1C(C(=O)OCc2coc(Cc3ccccc3)c2)C1(C)C (configuration not stated), the outcome is reported as “inactive”. For OC(c1ccc(Cl)cc1)(c1ccc(Cl)cc1)C(Cl)(Cl)Cl, the AC50 was 4.05 µM (active). For COC(=O)NS(=O)(=O)c1ccc(N)cc1, the outcome was “inactive”. In the case of CC(C)Oc1cccc(NC(=O)c2ccccc2C(F)(F)F)c1, the outcome is reported as “inactive”. For CS(=O)(=O)c1cc(C(F)(F)F)ccc1C(=O)c1cnoc1C1CC1, the outcome was “inactive”. In the case of CCOP(=O)(OCC)Oc1nc(Cl)c(Cl)cc1Cl, the AC50 is reported as 83.8 µM (active). For CCOP(=S)(OCC)Oc1nc(Cl)n(C(C)C)n1, the AC50 was 21.4 µM (active). For CCOc1nc(F)cc2nc(S(=O)(=O)Nc3c(Cl)cccc3Cl)nn12, the outcome was “inactive”. With COP(=S)(OC)SCn1nnc2ccccc2c1=O the outcome was “inactive”. For CNC(=O)N(C)c1nnc(C(C)(C)C)s1, the outcome was “inactive”. In the case of Clc1nc(Cl)nc(Nc2ccccc2Cl)n1, the outcome is reported as “inactive”. In the case of Nc1c(Cl)c(Cl)nc(C(=O)O)c1Cl, the outcome is reported as “inactive”. Nc1c(Cl)c(F)nc(OCC(=O)O)c1Cl was tested, and the outcome was “inactive”. In the case of CC1(C)CCC(=Cc2ccc(Cl)cc2)C1(O)Cn1cncn1 (configuration not stated), the AC50 is reported as 49.8 µM (active). With CSC(=O)c1c(C(F)F)nc(C(F)(F)F)c(C(=O)SC)c1CC(C)C the outcome was “inactive”. In the case of CCCCC(C#N)(Cn1cncn1)c1ccc(Cl)cc1 (configuration not stated), the outcome is reported as “inactive”. For O=C(O)c1c(Cl)ccc2cc(Cl)cnc12, the outcome was “inactive”. With O=P(O)(O)CCCl the outcome was “inactive”. For Cc1cnc(C2=NC(C)(C(C)C)C(=O)N2)c(C(=O)O)c1 (configuration not stated), the outcome was “inactive”. CCOC(=O)C(C)OC(=O)c1cc(Oc2ccc(C(F)(F)F)cc2Cl)ccc1[N+](=O)[O-] (configuration not stated) was tested, and the outcome was “inactive”. For COC(=O)N(C(=O)N1CO[C@@]2(C(=O)OC)Cc3cc(Cl)ccc3C2=N1)c1ccc(OC(F)(F)F)cc1, the outcome was “inactive”. CC1(C)C(C=C(Cl)Cl)C1C(=O)OC(C#N)c1cccc(Oc2ccccc2)c1 (configuration not stated) was tested, and the outcome was “inactive”. For Cc1cc(C)nc(Nc2ccccc2)n1, the outcome was “inactive”. With O=c1n(Cl)c(=O)n(Cl)c(=O)n1Cl the outcome was “inactive”. With CO/N=C(/C1=NOCCO1)c1ccccc1Oc1ncnc(Oc2ccccc2Cl)c1F the AC50 was 23.6 µM (active). In the case of COCC(=O)N(c1c(C)cccc1C)C(C)C(=O)OC (configuration not stated), the outcome is reported as “inactive”. For C=CCOC(=O)C(C)(C)OC(=O)c1cc(-n2c(=O)cc(C(F)(F)F)n(C)c2=O)ccc1Cl, the outcome was “inactive”. In the case of COC(=O)c1c(C(F)F)nc(C(F)(F)F)c(C2=NCCS2)c1CC(C)C, the outcome is reported as “inactive”. For CN=C=S, the outcome was “inactive”. For CC(C)NC(=O)N1CC(=O)N(c2cc(Cl)cc(Cl)c2)C1=O, the AC50 was 22.7 µM (active). With COc1cc(OC)nc(NC(=O)NS(=O)(=O)c2ncccc2OCC(F)(F)F)n1 the outcome was “inactive”. With COP(=O)(OC)O/C(C)=C/C(=O)N(C)C the outcome was “inactive”. With CCOc1cc(C(C)(C)C)ccc1C1COC(c2c(F)cccc2F)=N1 (configuration not stated) the outcome was “inactive”.
